Test results taken from PubChem BioAssay AID1159580 (chemical genetic matrix, 2015).
Out of some 5,500 compounds screened, about 2,000 (36%) were called active. Another 18% or so got no clear call; they are omitted. Cut-off read from the data, not from the text of the source: active = normalized growth mostly below about 0.91 (no sharp cut-off); inconclusive = no clear call, values can overlap the other calls; inactive = mostly above about 0.92. Some of the results follow.

Assay: chemical genetic growth profiling, strain panel (AID 1159580);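 note: tested at 20 µM; growth read once vehicle control cultures reached saturation at 30 °C; 1 = growth at the plate median or of vehicle wells; lower values mean less growth of the strain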
Conditions: S. cerevisiae deletion strains, growth OD

Measured: normalized growth

Oc1ccc2c(c1)O[C@H](c1ccc(O)c(O)c1)[C@@H](O)C2
inactive: locus YAL013W, strain DEP1, hits give low values 1.03 | locus YAL021C, strain ccr4, hits give low values 1.02 | locus YAL026C, strain drs2, hits give low values 1.03 | locus YAL030W, strain snc1, hits give low values 1.02 | locus YBL061C, strain skt5, hits give low values 1.04 | locus YBR009C, strain hhf1, hits give low values 1.03 | locus YBR021W, strain FUR4, hits give low values 1.04 | locus YBR023C, strain chs3, hits give low values 1.03 | locus YBR171W, strain sec66, hits give low values 1.03 | locus YBR229C, strain ROT2, hits give low values 1.03 | locus YBR231C, strain swc5, hits give low values 1.03 | locus YBR279W, strain paf1, hits give low values 1.02 | locus YCL011C, strain gbp2, hits give low values 1.02 | locus YCL016C, strain dcc1, hits give low values 1.02 | locus YCL029C, strain bik1, hits give low values 1.02 | locus YCL061C, strain MRC1, hits give low values 1.02 | locus YCL069W, strain vba3, hits give low values 1.03 | locus YCR088W, strain abp1, hits give low values 1.02 | locus YDL005C, strain med2, hits give low values 1.02 | locus YDL035C, strain GPR1, hits give low values 1.07 | locus YDL040C, strain nat1, hits give low values 1.03 | locus YDL074C, strain BRE1, hits give low values 1.08 | locus YDL101C, strain DUN1, hits give low values 1.03 | locus YDL134C, strain PPH21, hits give low values 1.05 | locus YDL185W, strain tfp1, hits give low values 0.989 | locus YDL192W, strain arf1, hits give low values 1.03 | locus YDR001C, strain nth1, hits give low values 1.03 | locus YDR069C, strain doa4, hits give low values 1.03 | locus YDR101C, strain arx1, hits give low values 1 | locus YDR137W, strain rgp1, hits give low values 1.01 | locus YDR150W, strain NUM1, hits give low values 1.03 | locus YDR159W, strain sac3, hits give low values 1.04 | locus YDR162C, strain NBP2, hits give low values 1.04 | locus YDR195W, strain ref2 0.991 | locus YDR297W, strain sur2, hits give low values 1.03 | locus YDR318W, strain mcm21, hits give low values 1.01 | locus YDR334W, strain swr1, hits give low values 1.04 | locus YDR335W, strain msn5, hits give low values 1.03 | locus YDR388W, hits give low values 0.992 | locus YDR392W, strain spt3, hits give low values 1.03 | locus YDR502C, strain sam2, hits give low values 0.993 | locus YEL003W, strain gim4, hits give low values 1.03 | locus YEL037C, strain rad23, hits give low values 1.02 | locus YEL061C, strain CIN8 (second series), hits give low values 1.03 | locus YEL061C, strain CIN8, hits give low values 1.03 | locus YER015W, strain faa2, hits give low values 1.02 | locus YER016W, strain bim1, hits give low values 1.02 | locus YER110C, hits give low values 1.02 | locus YER111C, strain swi4, hits give low values 1.03 | locus YER155C, strain BEM2 (second series), hits give low values 1.03 | locus YER155C, strain BEM2, hits give low values 1.03 | locus YER167W, strain BCK2, hits give low values 1.03 | locus YFR010W, strain ubp6, hits give low values 1.02 | locus YGL078C, strain dbp3, hits give low values 1.01 | locus YGL086W, strain mad1, hits give low values 0.997 | locus YGL167C, strain pmr1, hits give low values 1.02 | locus YGL173C, strain kem1, hits give low values 1.04 | locus YGL227W, strain vid30, hits give low values 1.03 | locus YGL240W, strain doc1, hits give low values 1.03 | locus YGL248W, strain PDE1, hits give low values 1.06 | locus YGL253W, strain hxk2, hits give low values 1.02 | locus YGR078C, strain PAC10, hits give low values 1.04 | locus YGR135W, strain pre9, hits give low values 1.01 | locus YGR252W, strain gcn5, hits give low values 0.989 | locus YHR013C, strain ard1, hits give low values 1.02 | locus YHR027C, strain rpn1, hits give low values 1.02 | locus YHR030C, strain SLT2, hits give low values 1.03 | locus YHR079C, strain IRE1 (second series), hits give low values 1 | locus YHR094C, strain hxt1, hits give low values 0.99 | locus YHR129C, strain ARP1, hits give low values 1.03 | locus YHR142W, strain chs7, hits give low values 1.04 | locus YHR200W, strain rpn10, hits give low values 1 | locus YIL066C, strain RNR3, hits give low values 1.04 | locus YIL073C, strain SPO22, hits give low values 1.1 | locus YIL125W, strain kgd1, hits give low values 1.02 | locus YIR030C, strain dcg1, hits give low values 1 | locus YJL092W, strain hpr5, hits give low values 1.02 | locus YJL095W, strain BCK1 (second series), hits give low values 1.03 | locus YJL095W, strain BCK1, hits give low values 1.08 | locus YJL115W, strain asf1, hits give low values 1.02 | locus YJL129C, strain trk1, hits give low values 1.04 | locus YJL134W, strain LCB3, hits give low values 1.03 | locus YJL154C, strain vps35, hits give low values 1.02 | locus YJL164C, strain tpk1, hits give low values 1.03 | locus YJL166W, strain qcr8, hits give low values 1.03 | locus YJL168C, strain set2, hits give low values 1.01 | locus YJL187C, strain SWE1 (second series), hits give low values 1.04 | locus YJL187C, strain SWE1, hits give low values 1.03 | locus YJR043C, strain POL32, hits give low values 1.06 | locus YKL009W, strain mrt4, hits give low values 1.01 | locus YKL068W, hits give low values 0.988 | locus YKL085W, strain MDH1 (second series), hits give low values 1.01 | locus YKL085W, strain MDH1, hits give low values 1.01 | locus YKL160W, strain elf1, hits give low values 1.02 | locus YKL190W, strain CNB1, hits give low values 1.03 | locus YKR001C, strain vps1, hits give low values 1.04 | locus YKR026C, strain gcn3, hits give low values 1.02 | locus YKR091W, strain srl3, hits give low values 1.03 | locus YLL001W, strain dnm1, hits give low values 1.02 | locus YLL026W, hits give low values 1.03 | locus YLL041C, strain sdh2, hits give low values 1.03 | locus YLR027C, strain aat2, hits give low values 1.02 | locus YLR039C, strain RIC1, hits give low values 1.23 | locus YLR058C, strain SHM2, hits give low values 1.04 | locus YLR102C, strain apc9, hits give low values 0.992 | locus YLR221C, strain rsa3, hits give low values 1.02 | locus YLR258W, strain gsy2, hits give low values 1.03 | locus YLR262C, strain YPT6 (second series), hits give low values 1.04 | locus YLR262C, strain YPT6, hits give low values 1.25 | locus YLR268W, strain sec22, hits give low values 1.02 | locus YLR320W, strain mms22, hits give low values 1.05 | locus YLR330W, strain CHS5, hits give low values 1.03 | locus YLR342W, strain FKS1, hits give low values 1.03 | locus YLR357W, strain rsc2, hits give low values 1.06 | locus YLR370C, strain arc18, hits give low values 1.04 | locus YLR371W, strain rom2, hits give low values 1.02 | locus YLR384C, strain iki3, hits give low values 1.03 | locus YLR418C, strain cdc73, hits give low values 1.03 | locus YML016C, strain PPZ1, hits give low values 1.03 | locus YML032C, strain rad52, hits give low values 1.01 | locus YML120C, strain ndi1, hits give low values 1.03 | locus YML124C, strain tub3, hits give low values 1.01 | locus YMR058W, strain fet3, hits give low values 1.02 | locus YMR078C, strain ctf18, hits give low values 0.992 | locus YMR125W, strain sto1, hits give low values 1.02 | locus YMR129W, hits give low values 1.03 | locus YMR205C, strain PFK2, hits give low values 1.06 | locus YMR223W, strain ubp8, hits give low values 0.999 | locus YMR231W, strain pep5, hits give low values 1.01 | locus YMR307W, strain GAS1, hits give low values 1.2 | locus YNL067W, strain RPL9B, hits give low values 1.02 | locus YNL071W, strain lat1, hits give low values 1.05 | locus YNL153C, strain GIM3, hits give low values 1.04 | locus YNL209W, strain ssb2, hits give low values 1.01 | locus YNL233W, strain BNI4, hits give low values 1.04 | locus YNL248C, strain rpa49, hits give low values 1.03 | locus YNL250W, strain rad50, hits give low values 1.01 | locus YNL271C, strain bni1, hits give low values 1.03 | locus YNL298W, strain CLA4, hits give low values 1.01 | locus YNL307C, strain MCK1, hits give low values 1.01 | locus YNL322C, strain KRE1 (second series), hits give low values 1.02 | locus YNR049C, strain mso1, hits give low values 1.03 | locus YNR052C, strain pop2, hits give low values 1 | locus YOL012C, strain htz1 0.833 | locus YOL147C, strain pex11, hits give low values 0.996 | locus YOR001W, strain rrp6, hits give low values 1.03 | locus YOR061W, strain CKA2, hits give low values 1.04 | locus YOR069W, strain VPS5, hits give low values 1.03 | locus YOR070C, strain gyp1, hits give low values 1.03 | locus YOR080W, strain dia2, hits give low values 1.02 | locus YOR083W, strain WHI5, hits give low values 1.02 | locus YOR106W, strain vam3, hits give low values 1.03 | locus YOR136W, strain idh2, hits give low values 0.996 | locus YOR144C, strain elg1, hits give low values 0.992 | locus YOR184W, strain ser1, hits give low values 1.05 | locus YOR265W, strain rbl2, hits give low values 1.03 | locus YOR270C, strain vph1, hits give low values 1.06 | locus YOR290C, strain snf2, hits give low values 1.05 | locus YOR316C, strain cot1, hits give low values 0.999 | locus YPL051W, strain arl3, hits give low values 1.01 | locus YPL078C, strain atp4, hits give low values 1.02 | locus YPL106C, strain sse1, hits give low values 0.998 | locus YPL240C, strain hsp82, hits give low values 1.02 | locus YPR119W, strain clb2, hits give low values 0.996 | locus YPR141C, strain kar3, hits give low values 1.01 | locus YPR163C, strain tif3, hits give low values 0.999 | locus YPR167C, strain met16, hits give low values 0.996 | strain wtn01, hits give low values 1.02
